{"source": "PubChem BioAssay AID1851", "about": "(National Center for Advancing Translational Sciences (NCATS), 2009)", "note": "The whole screen tested about 16,000 compounds, of which about 5,100 (32%) were called active. Roughly 25% stayed inconclusive and do not appear here. This is one part of the list. Unmarked numbers belong to inactive results. The call rests on the fitted dose curve; in most records, active means well fitted curve in the direction sought with a large enough effect; inconclusive means small, poorly fitted or top-dose-only effect, or effect the other way; inactive means no such curve, though single readings can be large or run the other way. On the % scale 0 is the no-effect control and ±100 the full control effect.", "data": [{"target": "Cytochrome P450 3A4 (Homo sapiens) (UniProt P08684)", "sequence (P08684 whole entry, looked up)": "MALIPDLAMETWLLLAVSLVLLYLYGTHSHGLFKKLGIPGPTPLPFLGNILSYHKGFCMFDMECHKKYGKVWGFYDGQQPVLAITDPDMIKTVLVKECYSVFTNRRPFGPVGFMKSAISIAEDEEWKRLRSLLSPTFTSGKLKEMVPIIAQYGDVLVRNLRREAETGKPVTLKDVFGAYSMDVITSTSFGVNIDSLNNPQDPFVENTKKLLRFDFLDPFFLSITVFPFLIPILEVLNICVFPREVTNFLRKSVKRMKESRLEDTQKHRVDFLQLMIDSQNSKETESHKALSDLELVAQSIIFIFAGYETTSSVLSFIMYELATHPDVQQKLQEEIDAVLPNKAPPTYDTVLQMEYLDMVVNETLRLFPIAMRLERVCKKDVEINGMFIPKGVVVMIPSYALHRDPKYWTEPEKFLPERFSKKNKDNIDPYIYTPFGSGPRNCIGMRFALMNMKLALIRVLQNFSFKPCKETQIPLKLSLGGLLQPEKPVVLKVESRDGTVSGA", "assay": "Cytochrome panel assay with activity outcomes", "conditions": "recombinant CYP, pro-luciferin dealkylation, luminescence, p450-cyp3a4; series mostly up to 57.1 µM", "values": [{"smiles": "C[C@H](Nc1ncnc2sc3c(c12)CCC3)C(=O)O", "AC50": "inactive"}, {"smiles": "O=C(NN=C1C2CC3CC(C2)CC1C3)c1ccncc1", "AC50": "25.1 µM (active)"}, {"smiles": "COCC(=O)N1CCC2(CC1)CN(Cc1ccc(C#N)cc1)C2", "AC50": "inactive"}, {"smiles": "Cn1cccc1C(=O)N1CCC[C@@]2(CCN(Cc3ccc(C#N)cc3)C2)C1", "AC50": "12.6 µM (active)"}, {"smiles": "Cc1ccc(C)c(NC(=O)Cn2nnc(C(=O)Nc3c(C)cccc3C)c2N)c1", "AC50": "12.6 µM (active)"}, {"smiles": "c1ccc(CNc2nc(-c3ccoc3)nc3ccccc23)cc1", "AC50": "12.6 µM (active)"}, {"smiles": "COc1cc2c(cc1OC)-c1cc(NCc3ccccn3)nc(=O)n1CC2", "AC50": "inactive"}, {"smiles": "c1ccc([P+](CC[P+](c2ccccc2)(c2ccccc2)c2ccccc2)(c2ccccc2)c2ccccc2)cc1", "activity, negative = inhibition": "1.54% [at 11.4 µM]"}, {"smiles": "Cc1ccc(Cn2nnc3c(=O)[nH]c(C4CCN(C(=O)Cc5cccs5)CC4)nc32)cc1", "AC50": "4.47 µM (active)"}, {"smiles": "CCN(CC)C(=O)C1CC(=O)N(c2ccc(OC)cc2)C1c1ccc(OC)cc1", "note": "(configuration not stated)", "activity, negative = inhibition": "-28.4% [at 2.29 µM]"}, {"smiles": "COC(=O)c1c(-c2ccc3ccccc3c2)csc1NC(=O)Cc1ccc(OC)c(OC)c1", "AC50": "1.78 µM (active)"}, {"smiles": "COc1c(O[C@H]2O[C@@H](CO)[C@@H](O)[C@@H](O)[C@@H]2O)cc2c(c1OC)-c1ccc(SC)c(=O)cc1[C@H](NC(C)=O)CC2", "activity, negative = inhibition": "-4.87% [at 25.6 µM]"}, {"smiles": "CCCCN(c1ccccc1)c1ncnc2c1cnn2C", "activity, negative = inhibition": "-28% [at 11.4 µM]"}, {"smiles": "c1ccc(CCCNc2nnnc3ccccc23)cc1", "activity, negative = inhibition": "-29.6% [at 11.4 µM]"}, {"smiles": "COCCCNCC(=O)c1c(N)n(Cc2ccccc2)c(=O)n(C)c1=O", "activity, negative = inhibition": "-9.63% [at 2.29 µM]"}, {"smiles": "COc1ccccc1-c1cc(C(=O)Nc2cc(C)n(Cc3ccc(Cl)cc3)n2)no1", "AC50": "15.8 µM (active)"}, {"smiles": "COC(=O)c1cc2c(ccn2-c2ccc(F)cc2)n1CC(C)C", "AC50": "inactive"}, {"smiles": "Nc1nc(N)c2[nH]cnc2n1", "note": "(tested in a mixture with another compound)", "activity, negative = inhibition": "-3.42% [at 11.4 µM]"}, {"smiles": "Fc1nc(N2CCCC2)c(F)c(Oc2ccccc2Oc2c(F)c(F)nc(N3CCCC3)c2F)c1F", "AC50": "inactive"}, {"smiles": "FC(F)(F)c1ccccc1-c1cncnc1NCc1cccs1", "AC50": "0.251 µM (active)"}, {"smiles": "N[C@@](CC(=O)O)(Cc1ccccc1)C(=O)O", "activity, negative = inhibition": "-4.69% [at 11.4 µM]"}, {"smiles": "O=S(Cc1ccccc1)CC(O)(c1ccccc1)c1ccccc1", "note": "(configuration not stated)", "AC50": "inactive"}, {"smiles": "COCC(=O)Nc1c(I)c(C(=O)NC[C@@H](O)CO)c(I)c(C(=O)N(C)C[C@@H](O)CO)c1I", "activity, negative = inhibition": "-14.3% [at 25.6 µM]"}, {"smiles": "CC(C)(SCc1ccccc1)[C@H](N)C(=O)O", "activity, negative = inhibition": "-12.3% [at 11.4 µM]"}, {"smiles": "CC1CN(C(NC(=O)C(C)(C)C)C(Cl)(Cl)Cl)CC(C)O1", "note": "(configuration not stated)", "AC50": "inactive"}, {"smiles": "COc1nc(Oc2ccc(/C=N/O)cc2)nc(N(C)C)n1", "activity, negative = inhibition": "-3.18% [at 2.29 µM]"}, {"smiles": "CC(C)CN=C(N)N=C(N)N", "activity, negative = inhibition": "-1.21% [at 11.4 µM]"}, {"smiles": "Cc1ccc(C2C3=C(CCCC3=O)Nc3nc(SCC(=O)NCc4ccco4)[nH]c(=O)c32)cc1", "note": "(configuration not stated)", "AC50": "7.94 µM (active)"}, {"smiles": "Nc1ccccc1Nc1ccccc1", "activity, negative = inhibition": "-23.8% [at 11.4 µM]"}, {"smiles": "O=C1CC(c2ccc3c(c2)OCO3)Sc2nc3ccccc3n21", "note": "(configuration not stated)", "AC50": "2.51 µM (active)"}, {"smiles": "N#Cc1cccc(-c2nccc(-n3ccnc3)n2)c1", "AC50": "2.51 µM (active)"}, {"smiles": "CCN(CC)C(=O)COc1ccc(S(=O)(=O)N2CCOCC2)cc1", "activity, negative = inhibition": "-4.69% [at 11.4 µM]"}, {"smiles": "CCOc1ccc(NC(=S)N(Cc2ccc(Cl)cc2)Cc2ccco2)cc1", "AC50": "3.55 µM (active)"}, {"smiles": "CCOc1ccc(C2C(C(=O)O)c3ccccc3C(=O)N2CCN2CCOCC2)cc1", "note": "(configuration not stated)", "AC50": "inactive"}, {"smiles": "C[n+]1cc(-c2ccccc2)n2c1CCCCC2", "AC50": "inactive"}, {"smiles": "CCC(=O)Nc1cccc(-c2nnc(-c3cccc(NC(=O)CC)c3)o2)c1", "AC50": "14.1 µM (active)"}, {"smiles": "O=C(CSc1nc2ccccc2o1)N1c2ccccc2Sc2ccc(Cl)cc21", "AC50": "8.91 µM (active)"}, {"smiles": "Cc1nc(SCC(=O)c2cc3ccccc3oc2=O)c(C#N)c(C)c1C(=O)Nc1ccccc1", "AC50": "inactive"}, {"smiles": "C[C@@H](C(=O)O)c1ccc(C(=O)c2cccs2)cc1", "activity, negative = inhibition": "-4.04% [at 25.6 µM]"}, {"smiles": "Cc1cccn2c(/C=N/OCc3ccc(F)cc3)c(-c3ccc(Cl)cc3)nc12", "AC50": "inactive"}, {"smiles": "COc1ccc(C(=O)N2CCC3(CCN(Cc4ccccc4OC)CC3)CC2)cc1", "AC50": "inactive"}, {"smiles": "Cc1cc2ccccc2n1CCNC(=O)C1CCCC1", "AC50": "4.47 µM (active)"}, {"smiles": "CCCC[C@@H]1C[C@H]1C(NC(=O)c1ccccc1)c1ccc(Cl)cc1", "note": "(some centres not stated)", "AC50": "3.98 µM (active)"}, {"smiles": "Cc1sc2ccccc2[n+]1CCC(C)S(=O)(=O)[O-]", "note": "(configuration not stated)", "AC50": "inactive"}, {"smiles": "CCCC[C@@H]1C[C@H]1C(NC(=O)c1ccco1)c1ccc(C(=O)OC)cc1", "note": "(some centres not stated)", "AC50": "15.8 µM (active)"}, {"smiles": "Cc1cc(C)c(-c2cc([C@H](C)O/N=C\\[C@@H](C)[C@H](OCc3ccccc3)C(C)C)on2)c(C)c1", "activity, negative = inhibition": "-37.1% [at 11.4 µM]"}, {"smiles": "CC1(C)O[C@H]2[C@@H](c3[nH]nc4c(=O)[nH]c(=O)[nH]c34)OC[C@H]2O1", "activity, negative = inhibition": "-0.0029% [at 11.4 µM]"}, {"smiles": "CCn1ncc(/C=C/C(=O)NCc2cn(C)nc2C)c1C", "AC50": "inactive"}, {"smiles": "Cc1nc2sccc2c(=O)n1-c1cccc(Cl)c1", "activity, negative = inhibition": "17.4% [at 11.4 µM]"}, {"smiles": "CC(=O)N=c1sc(S(N)(=O)=O)nn1C", "AC50": "inactive"}, {"smiles": "O=C(Nc1cccc2nsnc12)c1ccc(-c2cccc(Cl)c2)o1", "activity, negative = inhibition": "1.55% [at 2.29 µM]"}, {"smiles": "COc1ccc2c(c1)N(CC[C@H]1CCCCN1C)c1ccccc1S2", "activity, negative = inhibition": "-24.2% [at 11.4 µM]"}, {"smiles": "CCc1ccc(OCC(=O)NNC(=O)CSc2ncnc3sc(C)c(C)c23)cc1", "activity, negative = inhibition": "1.75% [at 0.457 µM]"}, {"smiles": "CCNC(=O)C/C(C)=N/NC(=O)C12CC3CC(CC(C3)C1)C2", "activity, negative = inhibition": "18.8% [at 2.29 µM]"}, {"smiles": "Cc1c(Cl)c([N+](=O)[O-])nn1Cc1ccc(C(=O)N/N=C\\c2cc(Cl)ccc2O)o1", "AC50": "2.24 µM (active)"}, {"smiles": "CC(=O)N(C[C@@H](C)C(=O)O)c1c(I)cc(I)c(N)c1I", "AC50": "inactive"}, {"smiles": "CCOC(=O)C1(S(=O)(=O)c2ccc(Cl)cc2)CCN(Cc2ccc(Cl)cc2)CC1", "AC50": "7.08 µM (active)"}, {"smiles": "COc1ccc(NC(=O)c2cc(C(C)C)on2)cc1OC", "AC50": "inactive"}, {"smiles": "CCOC(=O)C1=C(c2ccccc2)N=c2s/c(=C\\c3cccc(O)c3)c(=O)n2C1c1cccs1", "note": "(configuration not stated)", "AC50": "15.8 µM (active)"}, {"smiles": "Cc1cc(=O)[nH]c(-n2[nH]c3c(c2=O)CCCC3)n1", "AC50": "inactive"}, {"smiles": "COCCn1c(C)cc2c(c1=O)C(c1ccccc1F)C(C#N)=C(N)O2", "note": "(configuration not stated)", "AC50": "5.62 µM (active)"}, {"smiles": "Cc1ccc(NC(=O)NNC(=O)Cn2nc(-c3ccccc3)c(-c3ccccc3)c(C#N)c2=O)cc1", "activity, negative = inhibition": "26.4% [at 0.457 µM]"}, {"smiles": "O=C(NNC(=O)c1ccccc1-n1cccc1)c1ccc(Cl)c(Cl)c1", "AC50": "15.8 µM (active)"}, {"smiles": "Cc1cc(Oc2ccccc2)nc(-c2ccccc2)n1", "AC50": "inactive"}, {"smiles": "NC[C@H]1O[C@H](n2cnc3c(N)ncnc32)C[C@@H]1O", "activity, negative = inhibition": "-10.5% [at 11.4 µM]"}, {"smiles": "COc1ccc(-n2c(N)c(C(=O)NCc3ccco3)sc2=S)cc1", "AC50": "25.1 µM (active)"}, {"smiles": "O=C(c1ccccc1)[C@H](Nc1ccc2ccccc2c1)c1ccccc1", "AC50": "3.16 µM (active)"}, {"smiles": "O=S(=O)(O)c1cc(O)c2c(O)c(N=Nc3cccc4ccccc34)c(S(=O)(=O)O)cc2c1", "activity, negative = inhibition": "-11.8% [at 11.4 µM]"}, {"smiles": "CCNC(=O)c1ccc(-n2nc(C)cc2-c2ccccc2)cc1", "AC50": "inactive"}, {"smiles": "O=C(c1ccc(Cl)c(Cl)c1)c1cc(-c2ccccn2)c(N2CCOCC2)s1", "AC50": "14.1 µM (active)"}, {"smiles": "CCOC(=O)c1cc2sc(C)cc2n1CC(=O)N1CCN(C(=O)c2ccco2)CC1", "AC50": "14.1 µM (active)"}, {"smiles": "Cc1ccc(C2=NN(S(C)(=O)=O)C(c3cccs3)C2)cc1", "note": "(configuration not stated)", "activity, negative = inhibition": "-2.01% [at 2.29 µM]"}, {"smiles": "COc1ccc2[nH]cc(CCNc3ncncc3-c3ccc(N(C)C)cc3)c2c1", "AC50": "0.501 µM (active)"}, {"smiles": "COc1ccc(Oc2ncc3nc(CCc4ccccc4)c(=O)n(CCC#N)c3n2)cc1", "AC50": "1.58 µM (active)"}, {"smiles": "COc1ccc(S(=O)(=O)Nc2cccc(Cl)c2)cc1OC", "AC50": "6.31 µM (active)"}, {"smiles": "Cc1cccc(NC(=O)CSc2nc3nc(C)cc(C)c3c(=O)[nH]2)c1", "AC50": "3.55 µM (active)"}, {"smiles": "CCCCCCc1c(C[C@H](N)C(=O)O)o[nH]c1=O", "AC50": "inactive"}, {"smiles": "COc1ccc(-n2c(=O)c(C)nc3cnc(Oc4ccccc4)nc32)cc1", "AC50": "15.8 µM (active)"}, {"smiles": "COc1ccccc1CNC(=O)CCCn1c(=O)c2ccccc2n(CC(=O)NC2CCCC2)c1=O", "AC50": "4.47 µM (active)"}, {"smiles": "O=C(Nc1ccccc1)N1CCCC2(CCN(C(=O)c3csnn3)CC2)C1", "AC50": "15.8 µM (active)"}, {"smiles": "NC(=O)Nc1n[nH]c(-c2ccccc2)n1", "activity, negative = inhibition": "-3.37% [at 11.4 µM]"}, {"smiles": "Cn1c(=O)c(-c2cccs2)nc2cncnc21", "AC50": "7.94 µM (active)"}, {"smiles": "COc1ccccc1CNc1nc(-c2ccccc2CN(C)C)nc2ccccc12", "AC50": "12.6 µM (active)"}, {"smiles": "Nc1ccc(-c2ccc(Nc3cc(S(=O)(=O)O)c(N)c4c3C(=O)c3ccccc3C4=O)cc2)c(S(=O)(=O)O)c1", "activity, negative = inhibition": "-1.65% [at 11.4 µM]"}, {"smiles": "Cc1noc(C)c1-c1cc(N2CCN(C)CC2)ncn1", "AC50": "inactive"}, {"smiles": "CC(=O)N1CCN(S(=O)(=O)c2ccccc2)C1c1ccccc1", "note": "(configuration not stated)", "AC50": "11.2 µM (active)"}, {"smiles": "O=c1cc(CSc2nnc(-c3cccnc3)n2-c2ccccc2F)nc2sccn12", "AC50": "2.82 µM (active)"}, {"smiles": "CC1(C)Oc2ccc(NC(=O)c3ccco3)cc2O1", "AC50": "inactive"}, {"smiles": "CCOC(=O)N1CCN(C(=O)C(CC)n2nc(C)c3sc4ccccc4c3c2=O)CC1", "note": "(configuration not stated)", "AC50": "7.08 µM (active)"}, {"smiles": "COc1cc(CNCc2cccs2)cc(Br)c1OC", "AC50": "7.08 µM (active)"}, {"smiles": "CCc1c(C)nc2ccc(Br)cc2c1Cl", "AC50": "inactive"}, {"smiles": "CCCNc1[nH]c(=O)n(C)c(=O)c1N=O", "activity, negative = inhibition": "-16% [at 2.29 µM]"}, {"smiles": "CC(C)(C)C(=O)NNC(=O)CCCOc1ccc(Cl)cc1Cl", "AC50": "inactive"}, {"smiles": "COc1cc(/C=C2/C(=N)N3C=CSC3=NC2=O)ccc1OCCCOc1ccccc1C", "AC50": "15.8 µM (active)"}, {"smiles": "Cc1nc2cnc(N(C)C)nc2n(Cc2ccc(F)cc2)c1=O", "AC50": "0.0251 µM (active)"}, {"smiles": "CCCc1c(OCCCOc2ccc(OCC(=O)O)cc2)ccc(CC=O)c1O", "AC50": "inactive"}, {"smiles": "NC(=O)CC(c1ccccc1)c1ccco1", "note": "(configuration not stated)", "AC50": "inactive"}]}]}
